Screening results as filed in PubChem.
TDP1 cell noCPT = qHTS for Inhibitors of human tyrosyl-DNA phosphodiesterase 1 (TDP1): qHTS in cells in absence of CPT; Potency, µM (highest dose often 46.2 µM), inactives show top-dose activity change, negative = growth inhibition, usual class: inhibitors; 15% of 420,000 active; DT40 Tdp1-/- hTDP1 cells, no CPT, ATP luminescence, 48 h; also: potency is read from the fitted curve at half-maximal effect; nearly all actives have a fitted effect of over 55% in size
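Camptothecin absent (DMSO only). Human TDP1-complemented DT40 knockout cells, 400 cells/well, 37 °C for minimum 48 hr; ATP measured via CellTiter-Glo, 30 min dark incubation, luminescence.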
IL-1B inflam inh = inhibitors of inflammasome signaling (IL-1 beta secretion). activity change, % at 57.5 µM. 4.7% of 360,000 active. THP-1 LPS/ATP IL-1B secretion, AlphaLISA, 16 h; hits give low values; in the data active = activity change below about -50%; inconclusive = mostly about -30% to -49%
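THP-1 cells pretreated 1 hr with compounds (up to 57.5 uM final), then stimulated with LPS (250 ng/mL final) plus ATP (1.25 mM final); secreted IL-1B measured by AlphaLISA after 16 hr, decreased signal indicating inhibition.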
HT1080 IDH1KD tx = kills HT-1080 cells with IDH1 knockdown. HT-1080 IDH1 knockdown viability, ATP luminescence, 48 h. Potency, µM (titrated, usually from 46.1 µM), for the others: at the top dose activity, negative = toxicity, usual class: cytotoxic. 2% of 360,000 active. AID 686971;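 also: potency is read from the fitted curve at half-maximal effect; 0% = DMSO wells and -100% = cell-free medium wells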
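Luminescent ATP read-out (CellTiter-Glo, 10 min at room temperature) after 48 h compound exposure at 37 °C gave viability of IDH1-knockdown HT-1080 cells. Activity was normalised to DMSO and cell-free wells, then fitted as concentration-response curves.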
DT40 TDP1 CPT = DT40-hTDP1 cell growth loss with CPT; AID 686979; Potency, µM (highest dose often 46.2 µM), without a hit: top-dose activity change, negative = growth inhibition, hits mostly inhibitors; 12% of 420,000 active; chicken DT40 Tdp1-/-;hTDP1 cells + 20 nM CPT, ATP luminescence, 48 h; also: potency is read from the fitted curve at half-maximal effect; nearly all actives have a fitted effect of over 55% in size
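Cell growth measured by CellTiter-Glo luminescence after a minimum 48 h, 37 C compound exposure with 20 nM CPT in Tdp1-knockout DT40 cells stably expressing hTDP1, seeded 400/well; qHTS titration format.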
HT1080NT lethal = kills 2HG-producing HT-1080-NT fibrosarcoma cells; Potency, µM (highest dose often 46.1 µM), inactives show at the highest dose activity, negative = less viability, most hits filed as cytotoxic; AID 686970; 1.6% of 360,000 active; HT-1080-NT fibrosarcoma viability, CellTiter-Glo ATP luminescence, 48 h;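 also: NT is the 2HG producing partner of a matched IDH1 knockdown line; potency is read from the fitted curve at half-maximal effect; 0% = DMSO-treated cells and -100% = media-only wells without cells; nearly all actives have a fitted effect of over 55% in size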
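Viability of the 2HG-overproducing fibrosarcoma line after 48 hours of compound exposure at 37 degrees C was determined by luminescence with CellTiter-Glo, and concentration-effect curves were then fitted and categorized.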
Starred values were filed as active, the others as inactive; ? = inconclusive; / = no result given; ! = not confirmed by another sample; [ ] = another dose, or the depositor's remark. A selection: hits, their analogues and other compounds. The true share with any hit is near 19%. Unless noted, calls follow the shape of the dose curve; as a rule, active = well fitted curve in the direction sought with a large enough effect; inconclusive = small, poorly fitted or top-dose-only effect, or another doubt; inactive = no such curve, though single readings can be large; an effect the other way counts as inactive or inconclusive. Unless noted, % is scaled to controls: 0 for no effect and ±100 for the full control effect.

SMILES	TDP1 cell noCPT	IL-1B inflam inh	HT1080 IDH1KD tx	DT40 TDP1 CPT	HT1080NT lethal
Cc1ccc(-c2cc(C(=O)NCCCN3CCOCC3)no2)cc1	-13%	-11	-7%	?	7%
COc1ccc(-c2noc(-c3ccc(N4CCN(c5ccccc5OC)CC4)c([N+](=O)[O-])c3)n2)cc1	3%	/	/	1%	/
CCc1nc2ccccc2c(C(=O)OCC(=O)Nc2ccc(S(=O)(=O)N3CCOCC3)cc2)c1C	?	-1	?	14µM*	?
O=C1S/C(=C\c2ccc(N3CCOCC3)o2)C(=O)N1Cc1ccc(F)cc1	?	-9	3.2µM*	?	6.3µM*
COc1cc(Cl)c(C)cc1NC(=O)c1ccccc1NC(=O)CN1CCN(c2ccccn2)CC1	26µM*	-66*	-19%	18µM*	?
COCCn1c(=O)c(-c2ccccc2)nc2cnc(Oc3ccccc3)nc21	-28%	/	/	-3%	/
O=C(Nc1cccc([N+](=O)[O-])c1)c1ccc([N+](=O)[O-])o1	3.7µM*	-103*	?	1.8µM*	?
C=C(C)CNC(=S)NNC(=O)c1ccco1	1%	-8	?	2%	2µM*
O=C(O)c1c[nH]c2c([N+](=O)[O-])cccc2c1=O	9.2µM*	22	-17%	?	-6%
CC(C)c1nc2sc3c(SCC(=O)NCc4ccco4)ncnc3c2c2c1CCC2	16µM*	-10	?	?	?
C#CCOCCOCCOCCNc1nc(N2CCN(C(=O)CCCCCCCCCCNC(=O)Cn3cc(C[C@@H](C)O)nn3)CC2)nc(N2CCN(C(=O)CCCCCCCCCCNC(=O)[C@H](CCCCN)n3cc(C[C@@H](C)CC)nn3)CC2)n1	21µM*	-77*	21µM*	16µM*	?
COC(=O)c1cc2occc2n1CC(=O)Nc1ccc(OC)c(OC)c1	-17%	0	0%	-3%	-1%
O=C(COC(=O)c1ccc(Cl)c(S(=O)(=O)N2CCCCC2)c1)NCC1CCCO1 (stereo not drawn)	0%	98	8%	-2%	12%
C[N+]1(CC(=O)c2ccc(I)cc2)CCCc2ccccc21 (stereo not drawn)	7.1µM*	/	/	7.9µM*	/
CN(CC(=O)Nc1ccc(F)c(F)c1F)C(=O)CCN1C(=O)C2CCCCC2C1=O (stereo not drawn)	?	12	0%	-9%	10%
Cc1ccc(CNc2ncnc3c2c(-c2ccccc2)cn3-c2ccccc2)cc1	-88%	/	/	?	/
CCC(C(=O)NCc1ccccc1OC)c1ccccc1 (stereo not drawn)	-11%	3	0%	-24%	3%
Cc1c(C(=O)Nc2ccc(F)c(F)c2)oc2ccc(S(=O)(=O)N(C)C3CCCCC3)cc12	15µM*	/	/	18µM*	/
CCN(CC)S(=O)(=O)c1ccc2c(c1)N(CC(=O)NCCCN1CCN(c3ccc(OC)cc3)CC1)C(=O)CO2	?	/	/	-23%	/
COc1ccc(-c2csc(C(O)c3ccc(F)c(F)c3)n2)cn1 (stereo not drawn)	-24%	20	1%	-3%	-22%
CC1CCC(C(C)C)C(OC(=O)C[n+]2cc(-c3ccc(Cl)cc3)n3c2CCC3)C1 (stereo not drawn)	2.3µM*	-86*	?	2.9µM*	?
CCNc1ncc2nc(-c3ccc(OC)cc3)c(=O)n(-c3ccc(OC)cc3)c2n1	0.033µM*	/	/	?	/
COC(=O)c1ccc(CCc2cc(O)c(Br)cc2O)cc1	2.3µM*	-79*	-28%	2.1µM*	-29%
CC1CCN(S(=O)(=O)c2ccc3nc(Nc4ccc(C#N)cc4)ccc3c2)CC1	21µM*	/	/	?	/
CC12CCC(C(=O)N(NC(=O)c3cc(Cl)ccc3O)C1=O)C2(C)C (stereo not drawn)	-14%	16	0%	-18%	5%
SMILES	TDP1 cell noCPT	IL-1B inflam inh	HT1080 IDH1KD tx	DT40 TDP1 CPT	HT1080NT lethal
COc1ccc(CNC(=O)c2cccc(S(=O)(=O)N3CCN(c4ccc(F)cc4)CC3)c2)cc1	?	-3	-4%	?	-3%
COc1ccc(OCC(=O)Nc2c(C(=O)N3CCN(C)CC3)oc3ccccc23)cc1	-14%	-4	9%	-23%	1%
Cc1nn(CC(=O)Nc2ccc3c(c2)OCO3)c(C)c1Cl	-7%	-15	0%	-1%	-13%
Cc1noc(C)c1NC(=O)Nc1ccc2c(c1)CC(=O)N([C@H](C)CO)C[C@@H](C)[C@H](CN(C)CC1CCCCC1)O2	-7%	-3	-4%	-24%	1%
CC1CCN(C2CC(=O)N(c3ccccc3)C2=O)CC1 (stereo not drawn)	-15%	-8	7%	21µM*	6%
Cc1nc(-c2ccc(S(=O)(=O)Nc3ccc(Br)cc3F)cc2)co1	3%	22	-3%	-12%	0%
CCOC(=O)C1(Cc2cccc(Cl)c2)CCCN(C(=O)c2cc(C)n(C)n2)C1 (stereo not drawn)	?	-5	-8%	?	14%
COc1ccc(S(=O)(=O)N2CCCCCC2)cc1C(=O)N(C)CC(=O)Nc1ccccc1Br	9.2µM*	-23	-1%	?	-2%
CC(=O)c1cc2c(cc1F)C(C)(C)CCC2(C)C	-11%	21	-1%	?	-1%
CCOc1ccc2[nH]c(=O)c(CN(CCc3ccccc3)C(=O)c3cnccn3)cc2c1	16µM*	0	0%	?	-1%
Cc1cc(C)c2cc(CN(CCN3CCCC3)C(=O)Nc3ccc(F)cc3)c(=O)[nH]c2c1	21µM*	-80*	18µM*	15µM*	?
CN(C)P(=O)(Nc1cccc2ccccc12)Nc1cccc2ccccc12	9.2µM*	0	0%	8.2µM*	1%
COc1ccccc1CC(=O)N1CCN(c2ccccc2)CC1	3%	-10	-6%	-7%	-2%
CCCCOc1ccc(/C=C(\C(=O)O)c2ccc(S(=O)(=O)N3CCCC3)s2)cc1	?	22	-11%	?	-14%
Cc1[nH]nc(-c2cccnc2)c1N=NN(C)C	1.5µM*	-104*	21µM*	0.82µM*	21µM*
CN(C)C(=O)c1cccc(-c2cccc3nccn23)c1	?	54	20%	?	4%
COc1cc(NC(C)CCCN)c2ncccc2c1 (stereo not drawn)	7.2µM*!	-11	?	?	16µM*
CC1(C(=O)Nc2cccc(OC(F)(F)F)c2)Cc2c(-c3ccc(C(N)=O)cc3)ccnc2O1 (stereo not drawn)	16µM*	83	?	?	-5%
CCn1c(NCc2ccc(OC)cc2)nc2ccccc21	?	-18	-2%	-14%	0%
O=C(CNC(=S)N(Cc1ccccc1)Cc1ccccc1F)NCCc1ccc(Cl)cc1	?	/	16µM*	23µM*	16µM*
Cc1onc(-c2ccccc2)c1C(=O)N/N=C/c1c[nH]c2ccccc12	?	-72*	-29%	-12%	-6%
CCn1c(O)c(C=Nc2ccccc2)n(-c2ccccc2)c1=S	5.8µM*	-5	?	6.5µM*	-15%
